# Reference: PubChem BioAssay (Tox21)
# Several values for one entry are separate records, joined by “and”; a condition that tells them apart may be missing. Equal values may be shown once. Results filed as inconclusive are left out. Entries that show only a call come without a potency. Some compounds were tested as several samples or in several runs, with calls that do not always agree. Activity calls are given as the source filed them. Unless noted, the call rests on the fitted dose curve; in most records, active means well fitted curve in the direction sought with a large enough effect in the repeat runs; inconclusive means weak or mixed curves; inactive means no such curve, though single readings can be large; an effect the other way counts as inactive or inconclusive.
# What was measured:
# [1] = qHTS assay to identify small molecule antagonists of the estrogen related receptor (ERR) signaling pathway from Tox21 library - cell viability counter screen (AID 1224834); further: nearly all actives have a fitted effect of over 30% in size; further: potency means the concentration at half of the fitted maximal effect
# Summary of the method: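 ERR reporter cells were plated 6 h before compound addition, then exposed to test compounds in DMSO for 17.5 h at 37 C. Viability was read as CellTiter-Fluor fluorescence after a 30-minute incubation at 37 C.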
# [2] = qHTS assay to identify small molecule agonists of the constitutive androstane receptor (CAR) signaling pathway - cell viability counter screen (AID 1224836); further: nearly all actives have a fitted effect of over 45% in size
# Summary of the method: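 23 h treatment, 37 C, 5% CO2. Cell line: HepG2 stably expressing hCAR with a CYP2B6-2.2kb construct. Co-treatment: PK11195, 0.75 uM final. Read-out: CellTiter-Fluor fluorescence intensity.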
# [3] = qHTS assay to identify small molecule antagonists of the constitutive androstane receptor (CAR) signaling pathway - cell viability counter screen (AID 1224837); further: nearly all actives have a fitted effect of over 45% in size
# Summary of the method: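 HepG2 cells stably expressing hCAR and a CYP2B6-2.2kb reporter were plated and pre-incubated 4 hr at 37 C/5% CO2, then given compounds at 15 concentrations plus 50 nM CITCO (final). After 23 hr, viability was read by CellTiter-Fluor fluorescence.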
# [4] = qHTS assay to identify small molecule antagonists of the estrogen related receptor signaling pathway with the pleiotropic PPARgamma coactivator (PGC) from Tox21 10K library - cell viability counter screen (AID 1224840; active means well fitted cell-killing curve with a large enough effect in the repeat runs, not every such curve was filed as active; further: nearly all actives have a fitted effect of over 40% in size)
# Summary of the method: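 PGC/ERR cells were seeded at 2,000 cells/well and left 6 hours at 37 C/5% CO2 before pin-tool addition of compounds in DMSO. After 17.5 hours at 37 C, CellTiter-Fluor was added and fluorescence read 30 minutes later.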
# [5] = target: Thyrotropin receptor (Homo sapiens) (UniProt P16473); assay: qHTS assay to identify small molecule agonists of the thyroid stimulating hormone receptor (TSHR) signaling pathway (AID 1224843; calls by dose curve; further: nearly all actives have a fitted effect of over 45% in size; further: potency means the concentration at half of the fitted maximal effect)
# Chain of Thyrotropin receptor (Homo sapiens) (P16473 whole entry, looked up): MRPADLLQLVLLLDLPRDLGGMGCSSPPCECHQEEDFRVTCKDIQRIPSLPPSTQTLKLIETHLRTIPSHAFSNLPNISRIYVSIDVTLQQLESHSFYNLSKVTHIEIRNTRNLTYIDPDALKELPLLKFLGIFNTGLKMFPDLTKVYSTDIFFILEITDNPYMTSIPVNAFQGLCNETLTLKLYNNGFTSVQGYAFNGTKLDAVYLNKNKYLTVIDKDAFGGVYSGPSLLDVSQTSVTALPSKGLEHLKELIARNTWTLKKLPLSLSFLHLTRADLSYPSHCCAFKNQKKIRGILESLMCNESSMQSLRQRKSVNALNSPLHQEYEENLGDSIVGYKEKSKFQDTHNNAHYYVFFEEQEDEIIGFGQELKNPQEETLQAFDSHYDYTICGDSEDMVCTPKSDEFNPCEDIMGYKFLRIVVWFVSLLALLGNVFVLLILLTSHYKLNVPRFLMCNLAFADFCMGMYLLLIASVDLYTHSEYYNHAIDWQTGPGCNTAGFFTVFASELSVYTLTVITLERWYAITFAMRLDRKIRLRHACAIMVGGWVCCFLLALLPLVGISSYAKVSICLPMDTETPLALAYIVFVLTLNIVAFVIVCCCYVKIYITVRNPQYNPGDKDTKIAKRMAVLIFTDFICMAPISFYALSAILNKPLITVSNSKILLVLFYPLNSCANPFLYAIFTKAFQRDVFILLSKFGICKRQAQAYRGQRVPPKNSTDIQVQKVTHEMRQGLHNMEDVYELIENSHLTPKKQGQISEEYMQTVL
# Summary of the method: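 Steps: seed 800 TSHR-HEK293 cells per well; add test compound and hold 30 min at ambient temperature; dispense cAMP-d2 then anti-cAMP cryptate; incubate 1 h at ambient; measure fluorescence intensity.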
# [6] = qHTS assay to identify small molecule agonists of the hypoxia (HIF-1) signaling pathway - cell viability counter screen (AID 1224844; calls by dose curve; further: nearly all actives have a fitted effect of over 50% in size; further: potency means the concentration at half of the fitted maximal effect)
# Summary of the method: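 HRE-bla ME-180 cells in medium with 0.5% dialyzed FBS were preincubated 5 hrs at 37C, exposed to compounds for 17 hrs, then viability was read as CellTiter-Glo luminescence after 30 min at room temperature, in the reporter wells.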
# [7] = qHTS assay to identify small molecule agonists of H2AX (AID 1224845; active means well fitted activation curve with a large enough effect in the signal ratio in the repeat runs, not every such curve was filed as active; the % refers to the signal ratio)
# Summary of the method: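 Wild-type CHO-K1 cells, plated overnight, exposed 3hr at 37C to 15 concentrations (0.76% DMSO final). Lysed, then HTRF anti-pH2AX (S139) cryptate and anti-H2AX-d2 antibodies, 24 hr room temperature; 665/620 nm emission read.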
# [8] = qHTS assay to identify small molecule agonists of the hypoxia (HIF-1) signaling pathway (AID 1224846; active means well fitted activation curve with a large enough effect in the signal ratio in the repeat runs, not every such curve was filed as active; the % refers to the signal ratio)
# Summary of the method: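 HRE-bla ME-180 cells (beta-lactamase reporter under hypoxia response element) were plated at 2,000 cells/well in medium with 0.5% dialyzed FBS, rested 5 hrs, then given compounds in DMSO for 17 hrs at 37C, 5% CO2. Reporter induction was read with CCF4-AM FRET substrate.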
# [9] = qHTS assay to identify small molecule agonists of H2AX - cell viability counter screen (AID 1224847; calls by dose curve; further: top concentration of the series differs between compounds; nearly all actives have a fitted effect of over 30% in size)
# Summary of the method: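 Compounds tested at 15 concentrations were incubated 3 hr at 37C with wild-type CHO-K1 cells; cellular ATP-based luminescence (CellTiter-Glo) indicated viability.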
# [10] = qHTS RealTime-Glo MT Cell Viability Assay in HepG2 cells - 24 hour (AID 1224867); further: nearly all actives have a fitted effect of over 50% in size
# Summary of the method: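 Real-time, nonlytic viability: 600 HepG2 cells/well mixed with NanoLuc enzyme plus prosubstrate; 5 h settle, compound (DMSO) added by pintool; luminescence monitored over 40 h at 37 C.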
# [11] = A CellTox Green Cytotoxicity Assay to monitor cytotoxicity in HEK293 cells - 0 hour (AID 1224869); further: nearly all actives have a fitted effect of over 50% in size
# Summary of the method: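 HEK293 cells premixed with CellTox Green dye were seeded at 600 cells/well and left 5 h at 37 C/5% CO2 before pin transfer of 23 nL compound in DMSO. Fluorescence from dye bound to dead-cell DNA was read during 40 h treatment.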
# [12] = qHTS assay to identify small molecule antagonists of the estrogen related receptor signaling pathway with the pleiotropic PPARgamma coactivator (PGC) from Tox21 10K library (AID 1224841; call rule not given here; further: actives are mostly falling curves and most rising ones were filed inactive; nearly all actives have a fitted effect of over 50% in size)
# Summary of the method: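 PGC/ERR reporter cells were seeded at 2,000 cells/well and held 6 hours at 37 C/5% CO2 before pin-tool addition of compounds in DMSO. After 18 hours at 37 C, One-Glo was added and luminescence read after 30 minutes at room temperature.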
# [13] = qHTS assay to identify small molecule agonists of the estrogen related receptor signaling pathway with the pleiotropic PPARgamma coactivator (PGC) from Tox21 10K library (AID 1224842); further: nearly all actives have a fitted effect of over 15% in size; further: potency means the concentration at half of the fitted maximal effect
# Summary of the method: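 PGC/ERR reporter cell line, 2,000 cells per well, incubated 6 h at 37 C before 23 nL compound in DMSO was added. After 18 h at 37 C, One-Glo luminescence read following 30 min at room temperature.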
# [14] = qHTS assay to identify small molecule antagonists of the estrogen related receptor (ERR) signaling pathway from Tox21 library (AID 1224848); further: nearly all actives have a fitted effect of over 50% in size
# Summary of the method: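 Luminescent reporter read-out (ONE-Glo) from NTP's ERR cell line after 18 h treatment at 37 C with DMSO-dissolved Tox21 compounds; cells pre-plated 6 h beforehand at 2,000 per well.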
# [15] = qHTS assay to identify small molecule agonists of the estrogen related receptor (ERR) signaling pathway from Tox21 library (AID 1224849; calls by dose curve; further: nearly all actives have a fitted effect of over 15% in size); conditions: ERR reporter cell line, ONE-Glo luciferase, 18 h; at 92.4 µM (top of the series)
# Summary of the method: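 ERR reporter cell line (NTP) seeded, rested 6 h at 37 C/5% CO2, then pinned with Tox21 compounds in DMSO. After 18 h at 37 C, ONE-Glo luciferase luminescence was read following 30 min at room temperature.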
# [16] = qHTS RealTime-Glo MT Cell Viability Assay in HEK293 cells - 32 hour (AID 1224868)
# Summary of the method: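 Cells + reagent dispensed (600 cells/well, HEK293) → 5 h at 37 C/5% CO2 → 23 nL compound in DMSO pinned → 40 h at 37 C → luminescence read at 0, 8, 16, 24, 32, 40 h.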
# [17] = target: Nuclear receptor subfamily 1 group I member 3 (Homo sapiens) (UniProt Q14994); assay: qHTS assay to identify small molecule antagonists of the constitutive androstane receptor (CAR) signaling pathway (AID 1224838); further: nearly all actives have a fitted effect of over 40% in size
# Chain of Nuclear receptor subfamily 1 group I member 3 (Homo sapiens) (Q14994 whole entry, looked up): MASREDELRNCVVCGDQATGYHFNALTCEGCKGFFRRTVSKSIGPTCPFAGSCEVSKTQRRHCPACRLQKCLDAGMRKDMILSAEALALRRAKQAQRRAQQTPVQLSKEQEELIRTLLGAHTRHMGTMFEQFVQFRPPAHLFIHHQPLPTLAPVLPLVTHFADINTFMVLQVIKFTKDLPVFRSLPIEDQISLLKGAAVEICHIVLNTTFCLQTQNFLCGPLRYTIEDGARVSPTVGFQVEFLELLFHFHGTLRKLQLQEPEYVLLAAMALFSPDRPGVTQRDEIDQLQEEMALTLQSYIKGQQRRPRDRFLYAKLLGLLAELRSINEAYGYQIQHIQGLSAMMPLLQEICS
# Summary of the method: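 HepG2 cells stably co-transfected with hCAR and a CYP2B6-2.2kb luciferase reporter were seeded 4 h before compound addition at 15 concentrations. Cells were stimulated with 50 nM CITCO (final) for 24 h at 37 C; luciferase luminescence was then read.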
# [18] = target: Nuclear receptor subfamily 1 group I member 3 (Homo sapiens) (UniProt Q14994); assay: qHTS assay to identify small molecule agonists of the constitutive androstane receptor (CAR) signaling pathway (AID 1224839); further: nearly all actives have a fitted effect of over 15% in size; further: potency means the concentration at half of the fitted maximal effect;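 on activation: HepG2 cells stably carrying human CAR and a CYP2B6 luciferase reporter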
# Summary of the method: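 Compounds tested at 15 concentrations on HepG2 cells stably harbouring hCAR and CYP2B6-2.2kb reporter constructs, co-treated with PK11195 (0.75 uM final), 24 h at 37 C; luminescent reporter signal quantified.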
# [19] = target: Luciferin 4-monooxygenase (Photinus pyralis) (UniProt P08659); assay: qHTS assay to identify small molecule inhibitors of firefly luciferase (AID 1224835); further: nearly all actives have a fitted effect of over 25% in size
# Chain of Luciferin 4-monooxygenase (Photinus pyralis) (P08659 whole entry, looked up): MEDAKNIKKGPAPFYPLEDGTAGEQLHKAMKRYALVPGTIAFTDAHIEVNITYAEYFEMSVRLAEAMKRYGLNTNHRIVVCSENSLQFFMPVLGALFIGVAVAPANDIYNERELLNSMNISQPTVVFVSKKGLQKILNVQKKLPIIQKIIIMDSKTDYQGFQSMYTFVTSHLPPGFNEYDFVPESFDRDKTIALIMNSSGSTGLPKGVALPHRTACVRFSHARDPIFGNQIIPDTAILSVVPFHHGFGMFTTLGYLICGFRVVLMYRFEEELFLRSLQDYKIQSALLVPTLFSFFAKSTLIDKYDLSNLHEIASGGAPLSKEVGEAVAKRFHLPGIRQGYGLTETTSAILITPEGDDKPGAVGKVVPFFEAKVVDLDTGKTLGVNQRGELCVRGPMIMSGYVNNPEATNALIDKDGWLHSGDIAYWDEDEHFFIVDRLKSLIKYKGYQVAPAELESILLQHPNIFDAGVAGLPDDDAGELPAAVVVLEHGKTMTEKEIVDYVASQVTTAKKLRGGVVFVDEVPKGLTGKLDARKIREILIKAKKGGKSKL
# Summary of the method: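 Biochemical qHTS: compounds run as interplate titrations against purified firefly enzyme, with D-luciferin and ATP each at its KM concentration. Light output recorded by CCD imaging.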
Structure (SMILES),Potency [1],Potency [2],Potency [3],Potency [4],Potency [5],Potency [6],Potency [7],outcome [8],Potency [9],Potency [10],Potency [11],Potency [12],Potency [13],Potency [14],"activity change, positive = activation [15]",Potency [16],Potency [17],Potency [18],Potency [19]
OCC#CCO,inactive,inactive,inactive,inactive,inactive,inactive,inactive,inactive,inactive,inactive,inactive,,,,,,,,
c1ccc2ccccc2c1,inactive,inactive,inactive,inactive,inactive,inactive,inactive,inactive,inactive,inactive,inactive,inactive,inactive,inactive,7.43% (inactive) and 7.09% (inactive),inactive,,,
C=C(C)C(=O)OCCCCCC,inactive,inactive,inactive,inactive,inactive,inactive,inactive,inactive,inactive,inactive,inactive,,,,,inactive,,,
CCC(C)C=O (stereo not drawn),inactive,inactive,inactive,inactive,4.32 µM (active) and inactive,inactive,inactive,inactive,inactive,inactive,inactive,,,,,,inactive,inactive,
O=[N+]([O-])c1cccc(Cl)c1,inactive,inactive,inactive,inactive,6.74 µM (active) and inactive,inactive,inactive,inactive,inactive,inactive,inactive,inactive,inactive,inactive,8.37% (inactive) and -4.75% (inactive),inactive,,,
NS(=O)(=O)c1cc2c(cc1Cl)NC=NS2(=O)=O,inactive,inactive,inactive,inactive,inactive,inactive,inactive,inactive,inactive,inactive,inactive,,,,,inactive,inactive,,
Cc1cc(Cc2ccc(N)c(C)c2)ccc1N,inactive,inactive,inactive,inactive,,inactive,inactive,inactive,inactive,inactive,inactive,,,,,,inactive,48.6 µM (active),
CN(C)c1cccc(O)c1,inactive,inactive,inactive,inactive,inactive,inactive,inactive,inactive,inactive,inactive,inactive,,,,,,inactive,62.1 µM (active),
CC[Si](OC(C)=O)(OC(C)=O)OC(C)=O,inactive,inactive,inactive,inactive,inactive,inactive,inactive,inactive,inactive,inactive,inactive,,,,,inactive,inactive,inactive,
COC(=O)c1ccccc1O,inactive,inactive,inactive,inactive,inactive,inactive,inactive,inactive,inactive,inactive,inactive,inactive,21.7 µM (active) and inactive,inactive,19.3% (active) and 7.16% (inactive),inactive,,,
CC(C)NCC(O)COc1cccc2ccccc12 (stereo not drawn),inactive,,inactive,inactive,,inactive,inactive,,inactive,inactive,inactive,,,,,,inactive,inactive,
CC(C)n1c(/C=C/[C@@H](O)C[C@@H](O)CC(=O)O)c(-c2ccc(F)cc2)c2ccccc21,inactive,inactive,inactive,inactive,,inactive,inactive,inactive,inactive,inactive,inactive,,,,,inactive,,,
CCCCCCCCCC(=O)O,inactive,inactive,inactive,inactive,inactive,inactive,inactive,inactive,inactive,inactive,inactive,inactive,inactive,inactive,-1.8% (inactive) and -5.57% (inactive),,,,
Cc1cc(NS(=O)(=O)c2ccc(N)cc2)no1,inactive,inactive,inactive,inactive,inactive,inactive,,,inactive,inactive,inactive,,,,,inactive,inactive,inactive,
CC(C)(C)C1CCC(O)CC1 (stereo not drawn),inactive,inactive,inactive,inactive,inactive,inactive,inactive,inactive,inactive,inactive,inactive,,,,,inactive,inactive,inactive,
NC(=O)NNc1ccccc1,inactive,inactive,inactive,inactive,inactive,inactive,inactive,inactive,inactive,inactive,inactive,,,,,inactive,inactive,inactive,
Cc1ccc(C)c(C)c1,inactive,inactive,inactive,inactive,inactive,inactive,inactive,inactive,inactive,inactive,inactive,,,,,,inactive,inactive,
Clc1cc(Cl)c(Cl)cc1Cl,inactive,inactive,inactive,inactive,,inactive,inactive,inactive,inactive,inactive,inactive,inactive,inactive,inactive,6.69% (inactive) and 12.5% (inactive),,,,
Nc1c(S(=O)(=O)O)cc(Br)c2c1C(=O)c1ccccc1C2=O,inactive and 24.3 µM (active),,,inactive,inactive,inactive,,inactive,inactive,inactive,inactive,,,,,,,,
O=S(=O)(O)c1cc(S(=O)(=O)O)c2c(N=Nc3ccccc3)c(O)ccc2c1,54.7 µM (active) and 34.4 µM (active),,,,inactive,inactive,,inactive,inactive,inactive,inactive,,,,,,inactive,inactive,
CCC(=O)O,inactive,inactive,inactive,inactive,,inactive,inactive,inactive,inactive,inactive,inactive,,,,,inactive,,,
COCC(C)O (stereo not drawn),inactive,inactive,inactive,inactive,inactive,inactive,inactive,inactive,inactive,inactive,inactive,inactive,inactive,inactive,-0.602% (inactive) and 6.16% (inactive),inactive,,,
C=C1CC[C@H](O)CC1=C/C=C1\CCC[C@]2(C)[C@@H]([C@H](C)/C=C/[C@H](C)C(C)C)CC[C@@H]12,,inactive,inactive,inactive,21.5 µM (active) and 34.4 µM (active),43.3 µM (active) and 34.7 µM (active),,,,inactive,inactive,,,,,,inactive,,inactive
OCCOCCOCCOCCO,inactive,inactive,inactive,inactive,inactive,inactive,inactive,inactive,inactive,inactive,inactive,,,,,inactive,,,
C/C=C(C)/C=C/C=C(C)C,inactive,inactive,inactive,inactive,,inactive,inactive,inactive,inactive,inactive,inactive,,,,,inactive,inactive,inactive,
CCOC(=O)C1OC1c1ccccc1 (stereo not drawn),inactive,inactive,inactive,inactive,,inactive,inactive,inactive,inactive,inactive,inactive,,,,,,inactive,inactive,
Cc1cc(O)cc(C)c1Cl,inactive,inactive,inactive,inactive,inactive,inactive,inactive,inactive,inactive,inactive,inactive,,,,,inactive,,,
C[C@@H]1O[C@@H](OC[C@H]2O[C@@H](Oc3c(-c4ccc(O)c(O)c4)oc4cc(O)cc(O)c4c3=O)[C@H](O)[C@@H](O)[C@@H]2O)[C@H](O)[C@H](O)[C@H]1O,inactive,inactive,inactive,inactive,inactive,inactive,,inactive,inactive,inactive,inactive,,,,,,inactive,inactive,
Clc1ccc(Cl)c(Cl)c1Cl,inactive,inactive,inactive,inactive,inactive,inactive,inactive,inactive,inactive,inactive,inactive,,,,,,inactive,inactive,
COCC(=O)O,inactive,inactive,inactive,inactive,inactive,inactive,inactive,inactive,inactive,inactive,inactive,,,,,inactive,,,
